# This excerpt belongs to a sample that is enriched for the strongest signals.
# Legend:
# Test in all cases: glycan array binding signal (z-score within array); higher = stronger binding
# Details in all cases: glycan notation: IUPAC condensed, linker removed
# [1] = molecular target: Fuc(a1-2)Gal(b1-3)GlcNAc(b1-3)[Neu5Ac(a2-6)Gal(b1-4)GlcNAc(b1-6)]Gal(b1-4)Glc
# Procedure, shortened: (§1)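 Glycan array binding is given as a within-array Z-score, which can be read as non-binding when negative. The arrays, 3228 of them, came from the Consortium for Functional Glycomics database and were retained only where the protein sequence was available. Z-scores were averaged across arrays of the same protein sequence at different concentrations or buffers and across linkers.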
# [2] = molecular target: Fuc(a1-2)Gal(b1-4)GlcNAc(b1-3)Gal(b1-4)GlcNAc(b1-2)Man(a1-3)[Fuc(a1-2)Gal(b1-4)GlcNAc(b1-3)Gal(b1-4)GlcNAc(b1-2)Man(a1-6)]Man(b1-4)GlcNAc(b1-4)GlcNAc
# Procedure, shortened: as §1
# [3] = molecular target: Fuc(a1-2)Gal(b1-4)GlcNAc(b1-3)GalNAc
# Procedure, shortened: as §1
# [4] = molecular target: Fuc(a1-2)Gal6S(b1-3)GlcNAc
# Procedure, shortened: as §1
# [5] = molecular target: Fuc(a1-2)[Gal(a1-3)]Gal(b1-4)GlcNAc
# Procedure, shortened: as §1
# [6] = molecular target: Fuc(a1-2)[Gal(a1-3)]Gal(b1-4)GlcNAc(b1-2)Man(a1-3)[Fuc(a1-2)[Gal(a1-3)]Gal(b1-4)GlcNAc(b1-2)Man(a1-6)]Man(b1-4)GlcNAc(b1-4)GlcNAc
# Procedure, shortened: as §1
# [7] = molecular target: Fuc(a1-2)[GalNAc(a1-3)]Gal(b1-4)GlcNAc
# Procedure, shortened: as §1
# [8] = molecular target: Fuc(a1-2)[GalNAc(a1-3)]Gal(b1-4)GlcNAc(b1-2)Man(a1-3)[Fuc(a1-2)[GalNAc(a1-3)]Gal(b1-4)GlcNAc(b1-2)Man(a1-6)]Man(b1-4)GlcNAc(b1-4)GlcNAc
# Procedure, shortened: as §1
# [9] = molecular target: Fuc(a1-2)[GalNAc(a1-3)]Gal(b1-4)[Fuc(a1-3)]GlcNAc
# Procedure, shortened: as §1
# [10] = molecular target: Fuc(a1-2)[GalNAc(a1-3)]Gal(b1-4)[Fuc(a1-3)]GlcNAc(b1-3)GalNAc
# Procedure, shortened: as §1
# [11] = molecular target: Fuc(a1-3)[Gal(b1-4)]GlcNAc(b1-2)Man(a1-3)[Fuc(a1-3)[Gal(b1-4)]GlcNAc(b1-2)Man(a1-6)]Man(b1-4)GlcNAc(b1-4)GlcNAc
# Procedure, shortened: as §1
# Gal(a1-3)Gal = molecular target: Gal(a1-3)Gal
# Procedure, shortened: as §1
# Gal(a1-4)Gal(b1-4)Glc = molecular target: Gal(a1-4)Gal(b1-4)Glc
# Procedure, shortened: as §1
# Gal(b1-3)GalNAc = molecular target: Gal(b1-3)GalNAc
# Procedure, shortened: as §1
# [12] = molecular target: Gal(b1-3)GalNAc(b1-4)Gal(b1-4)Glc
# Procedure, shortened: as §1
# [13] = molecular target: Gal(b1-3)GlcNAc(b1-3)Gal(b1-4)GlcNAc
# Procedure, shortened: as §1
# [14] = molecular target: Gal(b1-3)GlcNAc(b1-3)Gal(b1-4)GlcNAc(b1-6)[Gal(b1-3)GlcNAc(b1-3)]Gal(b1-4)Glc
# Procedure, shortened: as §1
# [15] = molecular target: Gal(b1-4)GlcNAc(b1-3)Gal(b1-4)GlcNAc(b1-2)Man(a1-3)[Gal(b1-4)GlcNAc(b1-3)Gal(b1-4)GlcNAc(b1-2)Man(a1-6)]Man(b1-4)GlcNAc(b1-4)[Fuc(a1-6)]GlcNAc
# Procedure, shortened: as §1
# [16] = molecular target: Gal(b1-4)GlcNAc(b1-3)Gal(b1-4)GlcNAc(b1-2)[Gal(b1-4)GlcNAc(b1-3)Gal(b1-4)GlcNAc(b1-6)]Man(a1-6)[Gal(b1-4)GlcNAc(b1-3)Gal(b1-4)GlcNAc(b1-2)Man(a1-3)]Man(b1-4)GlcNAc(b1-4)GlcNAc
# Procedure, shortened: as §1
# [17] = molecular target: Gal(b1-4)GlcNAc(b1-3)Gal(b1-4)GlcNAc(b1-3)Gal(b1-4)GlcNAc(b1-2)Man(a1-3)[Gal(b1-4)GlcNAc(b1-3)Gal(b1-4)GlcNAc(b1-3)Gal(b1-4)GlcNAc(b1-2)Man(a1-6)]Man(b1-4)GlcNAc(b1-4)[Fuc(a1-6)]GlcNAc
# Procedure, shortened: as §1
# [18] = molecular target: Gal(b1-4)GlcNAc(b1-3)Gal(b1-4)GlcNAc(b1-3)Gal(b1-4)GlcNAc(b1-2)[Gal(b1-4)GlcNAc(b1-3)Gal(b1-4)GlcNAc(b1-3)Gal(b1-4)GlcNAc(b1-6)]Man(a1-6)[Gal(b1-4)GlcNAc(b1-3)Gal(b1-4)GlcNAc(b1-3)Gal(b1-4)GlcNAc(b1-2)Man(a1-3)]Man(b1-4)GlcNAc(b1-4)[Fuc(a1-6)]GlcNAc
# Procedure, shortened: as §1
# [19] = molecular target: Gal(b1-4)GlcNAc(b1-3)Gal(b1-4)GlcNAc(b1-3)Gal(b1-4)GlcNAc(b1-3)Gal(b1-4)GlcNAc(b1-2)Man(a1-3)[Gal(b1-4)GlcNAc(b1-3)Gal(b1-4)GlcNAc(b1-3)Gal(b1-4)GlcNAc(b1-3)Gal(b1-4)GlcNAc(b1-2)Man(a1-6)]Man(b1-4)GlcNAc(b1-4)GlcNAc
# Procedure, shortened: as §1
# [20] = molecular target: Gal(b1-4)GlcNAc(b1-3)Gal(b1-4)GlcNAc(b1-3)Gal(b1-4)GlcNAc(b1-3)Gal(b1-4)GlcNAc(b1-2)Man(a1-3)[Gal(b1-4)GlcNAc(b1-3)Gal(b1-4)GlcNAc(b1-3)Gal(b1-4)GlcNAc(b1-3)Gal(b1-4)GlcNAc(b1-2)Man(a1-6)]Man(b1-4)GlcNAc(b1-4)[Fuc(a1-6)]GlcNAc
# Procedure, shortened: as §1
# [21] = molecular target: Gal(b1-4)GlcNAc(b1-3)Gal(b1-4)GlcNAc(b1-3)Gal(b1-4)GlcNAc(b1-3)Gal(b1-4)GlcNAc(b1-2)[Gal(b1-4)GlcNAc(b1-3)Gal(b1-4)GlcNAc(b1-3)Gal(b1-4)GlcNAc(b1-3)Gal(b1-4)GlcNAc(b1-6)]Man(a1-6)[Gal(b1-4)GlcNAc(b1-3)Gal(b1-4)GlcNAc(b1-3)Gal(b1-4)GlcNAc(b1-3)Gal(b1-4)GlcNAc(b1-2)Man(a1-3)]Man(b1-4)GlcNAc(b1-4)[Fuc(a1-6)]GlcNAc
# Procedure, shortened: as §1
# [22] = molecular target: Gal(b1-4)GlcNAc(b1-3)Gal(b1-4)GlcNAc(b1-3)Gal(b1-4)GlcNAc(b1-3)Gal(b1-4)GlcNAc(b1-3)Gal(b1-4)GlcNAc(b1-2)Man(a1-3)[Gal(b1-4)GlcNAc(b1-3)Gal(b1-4)GlcNAc(b1-3)Gal(b1-4)GlcNAc(b1-3)Gal(b1-4)GlcNAc(b1-3)Gal(b1-4)GlcNAc(b1-2)Man(a1-6)]Man(b1-4)GlcNAc(b1-4)GlcNAc
# Procedure, shortened: as §1
# [23] = molecular target: Gal(b1-4)GlcNAc(b1-3)Gal(b1-4)GlcNAc(b1-3)Gal(b1-4)GlcNAc(b1-3)Gal(b1-4)GlcNAc(b1-3)Gal(b1-4)GlcNAc(b1-2)[Gal(b1-4)GlcNAc(b1-3)Gal(b1-4)GlcNAc(b1-3)Gal(b1-4)GlcNAc(b1-3)Gal(b1-4)GlcNAc(b1-3)Gal(b1-4)GlcNAc(b1-6)]Man(a1-6)[Gal(b1-4)GlcNAc(b1-3)Gal(b1-4)GlcNAc(b1-3)Gal(b1-4)GlcNAc(b1-3)Gal(b1-4)GlcNAc(b1-3)Gal(b1-4)GlcNAc(b1-2)Man(a1-3)]Man(b1-4)GlcNAc(b1-4)[Fuc(a1-6)]GlcNAc
# Procedure, shortened: as §1
# [24] = molecular target: Gal(b1-4)GlcNAc(b1-3)Gal(b1-4)GlcNAc(b1-6)[Gal(b1-3)]GalNAc
# Procedure, shortened: as §1
# [25] = molecular target: Gal(b1-4)GlcNAc(b1-6)[Gal(b1-4)GlcNAc(b1-3)]GalNAc
# Procedure, shortened: as §1
# GalNAc(a1-3)Gal = molecular target: GalNAc(a1-3)Gal
# Procedure, shortened: as §1
# [26] = molecular target: GlcNAc(a1-6)Gal(b1-4)GlcNAc
# Procedure, shortened: as §1
# [27] = molecular target: GlcNAc(b1-3)Gal(b1-4)GlcNAc(b1-2)Man(a1-3)[GlcNAc(b1-3)Gal(b1-4)GlcNAc(b1-2)Man(a1-6)]Man(b1-4)GlcNAc(b1-4)GlcNAc
# Procedure, shortened: as §1
# [28] = molecular target: GlcNAc(b1-3)Gal(b1-4)GlcNAc(b1-3)Gal(b1-4)GlcNAc(b1-2)Man(a1-3)[GlcNAc(b1-3)Gal(b1-4)GlcNAc(b1-3)Gal(b1-4)GlcNAc(b1-2)Man(a1-6)]Man(b1-4)GlcNAc(b1-4)[Fuc(a1-6)]GlcNAc
# Procedure, shortened: as §1
# [29] = molecular target: Man(a1-2)Man(a1-2)Man(a1-6)[Man(a1-3)]Man
# Procedure, shortened: as §1
# Man(a1-2)Man(a1-3)Man = molecular target: Man(a1-2)Man(a1-3)Man
# Procedure, shortened: as §1
# [30] = molecular target: Neu5Ac(a2-3)Gal(b1-3)GlcNAc6S
# Procedure, shortened: as §1
# [31] = molecular target: Neu5Ac(a2-3)Gal(b1-4)GlcNAc(b1-2)Man(a1-3)[GlcNAc(b1-4)][Neu5Ac(a2-3)Gal(b1-4)GlcNAc(b1-2)Man(a1-6)]Man(b1-4)GlcNAc(b1-4)GlcNAc
# Procedure, shortened: as §1
# [32] = molecular target: Neu5Ac(a2-3)Gal(b1-4)[Fuc(a1-3)]GlcNAc(b1-3)Gal(b1-4)GlcNAc
# Procedure, shortened: as §1
# [33] = molecular target: Neu5Ac(a2-3)Gal(b1-4)[Fuc(a1-3)]GlcNAc(b1-3)Gal(b1-4)[Fuc(a1-3)]GlcNAc(b1-3)Gal(b1-4)[Fuc(a1-3)]GlcNAc
# Procedure, shortened: as §1
# [34] = molecular target: Neu5Ac(a2-6)Gal(b1-4)GlcNAc(b1-2)Man(a1-6)Man(b1-4)GlcNAc(b1-4)GlcNAc
# Procedure, shortened: as §1
# [35] = molecular target: Neu5Ac(a2-6)Gal(b1-4)GlcNAc(b1-3)Gal(b1-4)GlcNAc(b1-2)Man(a1-3)[Neu5Ac(a2-6)Gal(b1-4)GlcNAc(b1-3)Gal(b1-4)GlcNAc(b1-2)Man(a1-6)]GalNAc
# Procedure, shortened: as §1
# [36] = molecular target: Neu5Ac(a2-6)Gal(b1-4)GlcNAc(b1-3)Gal(b1-4)GlcNAc(b1-3)Gal(b1-4)GlcNAc
# Procedure, shortened: as §1
# [37] = molecular target: Neu5Ac(b2-6)Gal(b1-4)GlcNAc
# Procedure, shortened: as §1
# [38] = molecular target: Neu5Gc(a2-3)Gal(b1-4)[Fuc(a1-3)]GlcNAc
# Procedure, shortened: as §1
binder,measurement,setting,value
DrGal9 (Danio rerio) (protein) MAFYQQPPYYNPRIPFSGPIQGGLQDGKSIIISGRVLPGANRFHVNLQCGSHSEANVALHFNPRYEDTDYVVNNSYLNRTWGSEERKYESPFAQGQTFTLQILVAQDKYKISTNGRHFMDYKHRIPFTQVDTVAVEGMVEVNSVAFQNPAGFIPPQAGYAPQYAVPPGCGFPAFPSAPNYTIPHKTVMNGGLHPGKNIVINGVVNPNAKSIIFNLCYRSGIAFHYNPRFDENVVVRNTNQMEKWGAEERFGGLPFHKGQPFQVTISCNPQHYNVFVNGKQEHTYKHRYTKLNDIDILEICGDLQLTSVQA,glycan array binding signal (z-score),[1],-0.123
same,glycan array binding signal (z-score),[2],3.83
same,glycan array binding signal (z-score),[3],-0.32
same,glycan array binding signal (z-score),[4],-0.391
same,glycan array binding signal (z-score),[5],0.599
same,glycan array binding signal (z-score),[6],3.36
same,glycan array binding signal (z-score),[7],-0.391
same,glycan array binding signal (z-score),[8],-0.329
same,glycan array binding signal (z-score),[9],-0.36
same,glycan array binding signal (z-score),[10],-0.336
same,glycan array binding signal (z-score),[11],-0.409
same,glycan array binding signal (z-score),Gal(a1-3)Gal,-0.376
same,glycan array binding signal (z-score),Gal(a1-4)Gal(b1-4)Glc,-0.356
same,glycan array binding signal (z-score),Gal(b1-3)GalNAc,-0.351
same,glycan array binding signal (z-score),[12],-0.117
same,glycan array binding signal (z-score),[13],-0.053
same,glycan array binding signal (z-score),[14],1.3
same,glycan array binding signal (z-score),[15],5.22
same,glycan array binding signal (z-score),[16],0.373
same,glycan array binding signal (z-score),[17],4.02
same,glycan array binding signal (z-score),[18],4.33
same,glycan array binding signal (z-score),[19],3.48
same,glycan array binding signal (z-score),[20],3.44
same,glycan array binding signal (z-score),[21],3.19
same,glycan array binding signal (z-score),[22],3.05
same,glycan array binding signal (z-score),[23],3.6
same,glycan array binding signal (z-score),[24],0.054
same,glycan array binding signal (z-score),[25],-0.007
same,glycan array binding signal (z-score),GalNAc(a1-3)Gal,-0.402
same,glycan array binding signal (z-score),[26],-0.386
same,glycan array binding signal (z-score),[27],1.73
same,glycan array binding signal (z-score),[28],3.13
same,glycan array binding signal (z-score),[29],-0.361
same,glycan array binding signal (z-score),Man(a1-2)Man(a1-3)Man,-0.396
same,glycan array binding signal (z-score),[30],-0.144
same,glycan array binding signal (z-score),[31],0.144
same,glycan array binding signal (z-score),[32],-0.356
same,glycan array binding signal (z-score),[33],-0.384
same,glycan array binding signal (z-score),[34],-0.399
same,glycan array binding signal (z-score),[35],1.22
same,glycan array binding signal (z-score),[36],0.598
same,glycan array binding signal (z-score),[37],-0.398
same,glycan array binding signal (z-score),[38],-0.351
